Measurements reported in PubChem BioAssay (NCI).
Compounds without any hit were thinned out: in the full panel of roughly 79,000, 15% have a hit. Rule as the data show it: active = growth inhibition above about 70%; inactive = the rest.

Experiments:
[1] = NCI Yeast Anticancer Drug Screen. Data for the rad50 strain (AID 155);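 also: 0% = growth of vehicle-only cultures of the same strain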; settings: S. cerevisiae rad50 strain growth inhibition; at 50.0 µM; active compounds read high
How it was run: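 A DNA repair-deficient yeast mutant serves as the test organism; compound-induced growth inhibition is calculated against vehicle-treated cells.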

[2] = NCI Yeast Anticancer Drug Screen. Data for the mec2-1 strain (AID 157); settings: S. cerevisiae mec2-1 strain, at 50.0 µM, active compounds read high
How it was run: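 Cells of the genetically defined mec2-1 yeast strain are incubated with test compound. Inhibition of growth is calculated against vehicle-treated controls.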

[3] = NCI Yeast Anticancer Drug Screen. Data for the sgs1 mgt1 strain (AID 161);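 also: 0% = growth of cultures given vehicle only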; settings: S. cerevisiae sgs1 mgt1 strain, at 50.0 µM, active compounds read high
How it was run: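 Mutant yeast exposed to compound; growth scored against vehicle-only wells.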

[4] = NCI Yeast Anticancer Drug Screen. Data for the cln2 rad14 strain (AID 165);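 also: 0% = growth equal to vehicle treated cultures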; settings: S. cerevisiae cln2 rad14 strain, at 50.0 µM, active compounds read high
How it was run: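 The screen exposed genetically defined yeast (cln2 rad14) to test compounds and scored growth inhibition relative to vehicle-treated controls.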

[5] = NCI Yeast Anticancer Drug Screen. Data for the bub3 strain (AID 167); settings: S. cerevisiae bub3 mutant strain, at 50.0 µM, active compounds read high
How it was run: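 Inhibition values come from growth of compound-treated mutant yeast normalised to vehicle-treated controls.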

[6] = NCI Yeast Anticancer Drug Screen. Data for the mlh1 rad18 strain (AID 175); settings: S. cerevisiae mlh1 rad18 strain growth inhibition; at 50.0 µM; active compounds read high
How it was run: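 Compound-treated yeast growth, normalised to vehicle controls. Strain bears defined DNA repair mutations.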

Measured: growth inhibition

C=C1CC(OC(=O)c2ccc([N+](=O)[O-])cc2)C1
inactive: [1] 1.5% | [2] -16.6% | [3] -16.5% | [4] -8.65% | [5] 3.7% | [6] -8.5%

CCC(CC)C(O)CCCN(C)C (stereo unspecified)
inactive: [1] 33.6% | [2] 21.8% | [3] 31.2% | [4] 12.8% | [5] 1.65% | [6] 24.1%

C=Nc1ccc([N+](=O)[O-])cc1
inactive: [1] 6.9% | [2] 10.2% | [3] -1.3% | [4] 14.6% | [5] -4.75% | [6] 26.3%

Cc1cc(C)c(Cc2c(C)cc(C)cc2C)c(C)c1
inactive: [1] 14.8% | [2] -25.6% | [3] 7.25% | [4] -2.85% | [5] 23.9% | [6] 13.9%

Cc1ccc(C)c(NC(=O)NC(C)C)c1
inactive: [1] -0.6% | [2] 0.5% | [3] 5.45% | [4] -25.6% | [5] -5.3% | [6] -0.35%

CCOC(=O)Nc1c(O)cccc1N1CCOCC1
inactive: [1] -14.1% | [2] 6.65% | [3] 25.9% | [4] -12.1% | [5] 7.4% | [6] -1.25%

CC1=C(c2ccccc2)CON(c2ccccc2)C1
inactive: [1] -9.3% | [2] -15.1% | [3] -9.2% | [4] -5.4% | [5] 14.8% | [6] -9.2%

CC1CN(c2ccc(Cl)cc2)CC(C)OC(=O)O1 (stereo unspecified)
inactive: [1] 18.8% | [2] -5.75% | [3] 5.65% | [4] 22.9% | [5] 21.8% | [6] 8.6%

Nc1nnc(CCCCCCCc2nnc(N)o2)o1
inactive: [1] -6.25% | [2] 12.6% | [3] 3.45% | [4] 7.5% | [5] 6.85% | [6] 13.2%

S=C(/C=C1\SC(=Nc2ccccc2)C(=Nc2ccccc2)N1c1ccccc1)Nc1ccccc1
inactive: [1] 1.25% | [2] -9% | [3] -9.6% | [4] -4.1% | [5] 10.3% | [6] 1.35%

C(=Nc1ccc2ccccc2c1)c1cccs1
inactive: [1] 1.6% | [2] -3.2% | [3] 12.6% | [4] -12.1% | [5] 5.1% | [6] -0.6%

OCCCN1CCN(CCO)CC1
inactive: [1] -42% | [2] -14.8% | [3] -12.7% | [4] -48.9% | [5] 4.25% | [6] -2.25%

c1ccc(Cn2ccnc2CSCCSCc2nccn2Cc2ccccc2)cc1
inactive: [1] 17.5% | [2] 37.2% | [3] -5.8% | [4] 12.9% | [5] -0.65% | [6] 29.9%

CCCCCC(Nc1nncs1)Nc1nncs1
inactive: [1] -4.2% | [2] -20.5% | [3] 14.9% | [4] 6.1% | [5] 8.4% | [6] 12.6%

O=c1[nH]c(=O)n(COCc2ccccc2)c2ccc(Br)cc12
inactive: [1] -7.55% | [2] -9.5% | [3] -2.75% | [4] -20.4% | [5] -6.95% | [6] -61.5%

Cc1cc2c(cc1C)N1C(Cl)=C3CCCCC3=C(C#N)C1N2 (stereo unspecified)
inactive: [1] 30.7% | [2] 30.4% | [3] 20.5% | [4] 28.3% | [5] 13.9% | [6] -8.95%

Cc1ccccc1C(c1ccccc1C)C(CC(=O)O)CC(=O)O
inactive: [1] 11.7% | [2] 14.2% | [3] 10.6% | [4] -102% | [5] 5.05% | [6] -2.6%

N#C/C(=C\N1CC(=O)NC1=S)c1nc2ccccc2s1
inactive: [1] 4.75% | [2] 8.45% | [3] -6.05% | [4] 23.3% | [5] 24.9% | [6] 19.2%

CCOC(=O)c1c(C)c(C(C)=O)c2ccccn12
inactive: [1] -18.2% | [2] -17.4% | [3] -19.9% | [4] -26.6% | [5] 5.4% | [6] -2.7%

CCOC(=O)Nc1ccn(C2OC(COC(C)=O)C(OC(C)=O)C2OC(C)=O)c(=O)n1 (stereo unspecified)
inactive: [1] 19.9% | [2] -11.4% | [3] 15.1% | [4] -46.4% | [5] -1.9% | [6] 8.3%

CC1(C)[C@@H]2C[C@H]1C(Cc1ccccc1C[C@H]1c3cc(-c4ccccn4)ncc3[C@H]3C[C@@H]1C3(C)C)c1cc(-c3ccccn3)ncc12 (stereo partly specified)
inactive: [1] 43.3% | [2] 39.3% | [3] 10.4% | [4] 24.4% | [5] 12.2% | [6] -32.4%
